Data: PubChem BioAssay (Tox21)
Results filed as inconclusive are left out. The source made the active and inactive calls. Unless noted, calls come from the whole dose curve; as a rule, active = well fitted curve in the direction sought with a large enough effect in the repeat runs; inconclusive = weak or mixed curves; inactive = no such curve, though single readings can be large; an effect the other way counts as inactive or inconclusive.

What was measured:
[1] = qHTS assay for small molecule agonists of the p53 signaling pathway - cell viability (AID 651633; calls by dose curve; note: nearly all actives have a fitted effect of over 30% in size; note: potency is the fitted concentration of half-maximal effect)
Method in brief: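 p53RE-bla cells, seeded at 4,000 per well and rested 5 h at 37 C/5% CO2, received compounds in DMSO for 16 h at 37 C. CellTiter-Glo was then added, and luminescence was read after 30 min at room temperature to gauge cytotoxicity.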

[2] = qHTS assay for small molecules that induce genotoxicity in human embryonic kidney cells expressing luciferase-tagged ATAD5 - cell viability (AID 651634; calls by dose curve; note: nearly all actives have a fitted effect of over 25% in size)
Method in brief: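 Viability read: CellTiter-Fluor fluorescence, 30 min at 37C. Cells: HEK293T, luciferase-tagged ATAD5. Exposure: 15.5 hr, 37C, 5% CO2, compound or DMSO vehicle.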

[3] = qHTS assay to test for compound auto fluorescence at 590 nm (red) in HepG2 cells (AID 720674)
Method in brief: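 Compound auto-fluorescence is scored relative to Rose Bengal sodium, measured at 540/590 nm in live HepG2 cultures after 1 hr compound contact (37 C, 5% CO2).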

[4] = qHTS assay to test for compound auto fluorescence at 535 nm (green) in HepG2 cells (AID 720675)
[5] = qHTS assay to test for compound auto fluorescence at 460 nm (blue) in HEK293 cells (AID 720678); note: potency is the fitted concentration of half-maximal effect
Method in brief: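 Measured: blue fluorescence (Ex 405/Em 460 nm) of compound-treated HEK293 cells, incubated overnight at 37C with 5% CO2 and scaled to triamterene equivalents.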

[6] = qHTS assay to test for compound auto fluorescence at 590 nm (red) in HEK293 cells (AID 720679)
Method in brief: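 Using HEK293 cells at 2,000 per well, the screen added 23 nL of each compound after cell attachment and incubated overnight (37C, 5% CO2). The plate reader then captured red-label fluorescence, Ex/Em 540/590nm.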

[7] = qHTS assay to test for compound auto fluorescence at 535 nm (green) in HEK293 cells (AID 720680)
[8] = qHTS assay to test for compound auto fluorescence at 460 nm (blue) in HEK293 cell free culture (AID 720681); note: potency is the fitted concentration of half-maximal effect
Method in brief: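 Test compounds were pinned into cell-free culture medium (DMEM with 10% FBS) and fluorescence was read directly at Ex/Em 405/460 nm. Signals were expressed as fluorescence equivalents of triamterene, with DMSO vehicle as control.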

[9] = qHTS assay to test for compound auto fluorescence at 535 nm (green) in HEK293 cell free culture (AID 720682)
Method in brief: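 Each library compound, or DMSO control, is added by pintool to medium alone, comprising DMEM and 10% FBS. Emission at 535 nm following 485 nm excitation is quantified against fluorescein.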

[10] = qHTS assay to test for compound auto fluorescence at 590 nm (red) in HEK293 cell free culture (AID 720683)
Method in brief: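 Tox21 10K library compounds were pinned into cell-free DMEM with 10% FBS and fluorescence was read at excitation 540 nm. Activity is expressed as Rose Bengal sodium equivalency.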

[11] = qHTS assay to test for compound auto fluorescence at 590 nm (red) in HepG2 cell free culture (AID 720684)
Method in brief: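 Measured in medium alone (MEM containing 10% FBS) following pintool addition of compound; emission at 590 nm with 540 nm excitation, referenced to Rose Bengal sodium.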

[12] = qHTS assay to test for compound auto fluorescence at 460 nm (blue) in HepG2 cell free culture (AID 720685); note: potency is the fitted concentration of half-maximal effect
Method in brief: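 Compound (23 nL) or DMSO pinned into cell-free MEM with 10% FBS; blue fluorescence read at 405/460 nm excitation/emission, expressed as auto-fluorescence equivalency to triamterene.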

[13] = qHTS assay to test for compound auto fluorescence at 535 nm (green) in HepG2 cell free culture (AID 720686)
[14] = qHTS assay to test for compound auto fluorescence at 460 nm (blue) in HepG2 cells (AID 720687)
Method in brief: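 Cells (2,000/well in MEM with 10% FBS) attached overnight at 37 C, then were exposed to compound or DMSO for 1 hr at 37 C, 5% CO2. Fluorescence read at Ex/Em 405/460 nm, expressed as triamterene-equivalent signal.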

[15] = biological target: Glucocorticoid receptor (Homo sapiens) (UniProt P04150); assay: qHTS assay to identify small molecule agonists of the glucocorticoid receptor (GR) signaling pathway (AID 720691; active = well fitted activation curve with a large enough effect in the signal ratio in the repeat runs, not every such curve was filed as active; the % refers to the signal ratio)
Method in brief: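 qHTS in GR-bla HeLa cells: 4 h settling at 37 C/5% CO2, 18 h compound incubation at 37 C, 2 h LiveBLAzer B/G FRET substrate at room temperature, fluorescence intensity measured.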

[16] = qHTS assay for small molecules that induce genotoxicity in human embryonic kidney cells expressing luciferase-tagged ATAD5 (AID 651632); note: nearly all actives have a fitted effect of over 15% in size
Method in brief: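 Luminescent reporter readout, HEK293T ATAD5-luc line: 16 hr drug exposure (37C, 5% CO2) followed by Amplite, 30 min RT.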

[17] = qHTS assay for small molecule disruptors of the mitochondrial membrane potential - cell viability (AID 720634; calls by dose curve;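 note: human HepG2 liver cancer cells; series mostly up to about 83 µM; nearly all actives have a fitted effect of over 20% in size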)
Method in brief: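 HepG2, 1 hr compound, 37 C. ATP luminescence via CellTiter-Glo, 30 min RT, same well as m-MPI.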

[18] = qHTS assay for small molecule disruptors of the mitochondrial membrane potential (AID 720635); note: potency is the fitted concentration of half-maximal effect
Method in brief: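 HepG2 cells (2,000/well) attached overnight at 37C, then took compound for 1 hr at 37C, 5% CO2. Mito-MPS dye was added for 30 min; fluorescence was read at 490/535 nm (monomers) and 540/590 nm (aggregates).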

[19] = biological target: Glucocorticoid receptor (Homo sapiens) (UniProt P04150); assay: qHTS assay to identify small molecule antagonists of the glucocorticoid receptor (GR) signaling pathway (AID 720692; active = well fitted inhibition curve with a large enough effect in the signal ratio in the repeat runs, not every such curve was filed as active; the % refers to the signal ratio)
Method in brief: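 Inhibition of glucocorticoid signalling is measured in HeLa cells with a GRE-controlled beta-lactamase reporter; cells are co-treated with compound and 5 nM dexamethasone (final) for 18 h before FRET substrate readout.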

Measured: Potency
Tags give direction and shape of the fitted curve or compound fluorescence and quenching.

Glucocorticoid receptor (Homo sapiens), sequence (P04150 whole entry, looked up): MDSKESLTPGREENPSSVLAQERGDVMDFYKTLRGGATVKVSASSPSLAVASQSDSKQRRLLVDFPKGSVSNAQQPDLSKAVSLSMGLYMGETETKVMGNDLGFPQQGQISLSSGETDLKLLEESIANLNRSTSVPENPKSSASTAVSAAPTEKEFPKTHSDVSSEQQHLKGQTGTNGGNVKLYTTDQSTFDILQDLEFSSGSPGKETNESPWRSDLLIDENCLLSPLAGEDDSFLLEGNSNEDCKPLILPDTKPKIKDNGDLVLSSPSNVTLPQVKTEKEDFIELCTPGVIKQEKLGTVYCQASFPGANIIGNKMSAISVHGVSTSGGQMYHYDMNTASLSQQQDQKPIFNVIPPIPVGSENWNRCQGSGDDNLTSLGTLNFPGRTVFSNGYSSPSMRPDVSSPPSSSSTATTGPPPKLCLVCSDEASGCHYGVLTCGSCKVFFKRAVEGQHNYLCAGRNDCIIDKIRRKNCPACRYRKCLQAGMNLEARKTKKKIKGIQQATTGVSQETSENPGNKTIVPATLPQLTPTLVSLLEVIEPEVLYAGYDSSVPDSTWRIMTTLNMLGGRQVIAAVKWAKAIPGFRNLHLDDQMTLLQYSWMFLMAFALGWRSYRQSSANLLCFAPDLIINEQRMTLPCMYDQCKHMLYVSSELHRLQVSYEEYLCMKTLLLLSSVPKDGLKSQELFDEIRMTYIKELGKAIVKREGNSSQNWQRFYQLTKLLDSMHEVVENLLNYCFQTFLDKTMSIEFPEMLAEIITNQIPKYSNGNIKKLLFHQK

O=C1CCc2ccc(OCCCCN3CCN(c4cccc(Cl)c4Cl)CC3)cc2N1
active: [1] 23.7 µM
inactive: [2] | [3] | [4] | [5] | [6] | [7] | [8] | [9] | [10] | [11] | [12] | [13] | [14] | [15]

O=C(O)c1ccc2cc(C(=O)O)ccc2c1
inactive: [16] | [1] | [17] | [18] | [3] | [4] | [5] | [6] | [7] | [8] | [9] | [10] | [11] | [12] | [13] | [14] | [15] | [19]

Cc1cc(=O)oc2cc(O)cc(O)c12
active: [18] 61.3 µM | [5] 39.8 µM [fluorescent] | [8] 39.8 µM | [12] 39.8 µM [fluorescent]
inactive: [16] | [1] | [17] | [3] | [4] | [6] | [7] | [9] | [10] | [11] | [13]

CCC(C)[O-].CCC(C)[O-].CCOC(=O)/C=C(/C)[O-].[Al+3]
inactive: [2] | [17] | [18] | [3] | [4] | [5] | [6] | [7] | [8] | [9] | [11] | [12] | [13] | [14]

Cc1ccc(O)c(O)c1
inactive: [16] | [2] | [17] | [3] | [4] | [5] | [6] | [7] | [8] | [9] | [10] | [11] | [12] | [13] | [14]

CCCNCCC
inactive: [1] | [2] | [17] | [18] | [4] | [5] | [6] | [7] | [8] | [9] | [10] | [11] | [12] | [13] | [14] | [15] | [19]

OCCN1CCN(CCCN2c3ccccc3Sc3ccc(C(F)(F)F)cc32)CC1
active: [1] 26.6 µM
inactive: [16] | [17] | [3] | [4] | [5] | [6] | [7] | [8] | [9] | [10] | [11] | [12] | [13] | [15]

S=c1nccc[nH]1
inactive: [16] | [1] | [17] | [18] | [3] | [4] | [6] | [7] | [8] | [9] | [11] | [12] | [13] | [14]

CN1CCC[C@@H]1CCO[C@](C)(c1ccccc1)c1ccc(Cl)cc1
inactive: [1] | [2] | [17] | [3] | [4] | [5] | [6] | [7] | [8] | [9] | [11] | [12] | [13] | [14]

Cc1ccc(O)c(N)c1
inactive: [17] | [3] | [4] | [5] | [6] | [7] | [8] | [9] | [10] | [11] | [12] | [13] | [14] | [15] | [19]

Oc1cc(Cl)cc(Cl)c1Cl
inactive: [1] | [3] | [4] | [5] | [6] | [7] | [8] | [9] | [10] | [11] | [12] | [13] | [14] | [15]
active: [18] 4.97 µM
